ChEMBL document CHEMBL1961873, “Compounds: GSK PKIS; Assays: Nanosyn kinase panel” (2012)

Key:
[1] = target: Mitogen-activated protein kinase kinase kinase kinase 4 (Homo sapiens) (UniProt O95819); conditions: at 1 µM;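 also: reported figure is an averaged inhibition value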
[2] = target: Dual specificity mitogen-activated protein kinase kinase 1 (Homo sapiens) (UniProt Q02750); conditions: at 0.1 µM
[3] = target: Dual specificity mitogen-activated protein kinase kinase 1 (Homo sapiens) (UniProt Q02750); conditions: at 1 µM
[4] = target: Misshapen-like kinase 1 (Homo sapiens) (UniProt Q8N4C8); conditions: at 0.1 µM
[5] = target: Misshapen-like kinase 1 (Homo sapiens) (UniProt Q8N4C8); conditions: at 1 µM
[6] = target: T1, Serine/threonine-protein kinase 4 (Homo sapiens) (UniProt Q13043); conditions: at 0.1 µM
T1 sequence (whole entry): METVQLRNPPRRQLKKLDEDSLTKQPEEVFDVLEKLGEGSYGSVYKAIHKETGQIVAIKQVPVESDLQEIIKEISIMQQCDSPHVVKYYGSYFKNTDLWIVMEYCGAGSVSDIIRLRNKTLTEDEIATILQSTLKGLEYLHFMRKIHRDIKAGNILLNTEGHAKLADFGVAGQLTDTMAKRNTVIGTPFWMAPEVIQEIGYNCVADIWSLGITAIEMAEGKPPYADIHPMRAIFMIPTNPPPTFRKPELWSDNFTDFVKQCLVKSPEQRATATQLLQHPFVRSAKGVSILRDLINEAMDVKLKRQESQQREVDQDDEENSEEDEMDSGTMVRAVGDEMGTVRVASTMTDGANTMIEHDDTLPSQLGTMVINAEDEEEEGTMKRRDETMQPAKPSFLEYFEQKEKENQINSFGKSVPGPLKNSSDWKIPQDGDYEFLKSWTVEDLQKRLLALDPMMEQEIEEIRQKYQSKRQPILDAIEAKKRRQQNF

[7] = target: T1, Serine/threonine-protein kinase 4 (Homo sapiens); conditions: at 1 µM
[8] = target: T2, Serine/threonine-protein kinase 3 (Homo sapiens) (UniProt Q13188); conditions: at 0.1 µM
T2 sequence (whole entry): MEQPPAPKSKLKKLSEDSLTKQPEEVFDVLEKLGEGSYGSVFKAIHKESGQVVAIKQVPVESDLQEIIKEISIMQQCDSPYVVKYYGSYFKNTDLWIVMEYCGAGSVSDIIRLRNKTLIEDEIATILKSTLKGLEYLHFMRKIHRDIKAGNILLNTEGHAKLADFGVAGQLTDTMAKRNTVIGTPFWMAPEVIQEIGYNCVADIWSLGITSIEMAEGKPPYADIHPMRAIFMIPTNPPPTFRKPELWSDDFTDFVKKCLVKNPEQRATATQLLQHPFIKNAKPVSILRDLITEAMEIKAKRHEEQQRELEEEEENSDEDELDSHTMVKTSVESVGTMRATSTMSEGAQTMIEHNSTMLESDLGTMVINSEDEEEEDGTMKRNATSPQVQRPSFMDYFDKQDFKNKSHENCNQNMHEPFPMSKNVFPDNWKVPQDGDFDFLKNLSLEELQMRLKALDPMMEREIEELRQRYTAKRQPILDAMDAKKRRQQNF

[9] = target: T2, Serine/threonine-protein kinase 3 (Homo sapiens); conditions: at 1 µM
[10] = target: Serine/threonine-protein kinase 26 (Homo sapiens) (UniProt Q9P289); conditions: at 0.1 µM
[11] = target: Serine/threonine-protein kinase 26 (Homo sapiens) (UniProt Q9P289); conditions: at 1 µM
[12] = target: Serine/threonine-protein kinase PAK 1 (Homo sapiens) (UniProt Q13153); conditions: at 0.1 µM
[13] = target: Serine/threonine-protein kinase PAK 1 (Homo sapiens) (UniProt Q13153); conditions: at 1 µM
[14] = target: Serine/threonine-protein kinase PAK 2 (Homo sapiens) (UniProt Q13177); conditions: at 0.1 µM
[15] = target: Serine/threonine-protein kinase PAK 2 (Homo sapiens) (UniProt Q13177); conditions: at 1 µM
[16] = target: Serine/threonine-protein kinase PAK 3 (Homo sapiens) (UniProt O75914); conditions: at 0.1 µM
[17] = target: Serine/threonine-protein kinase PAK 3 (Homo sapiens) (UniProt O75914); conditions: at 1 µM
[18] = target: Serine/threonine-protein kinase PAK 5 (Homo sapiens) (UniProt Q9P286); conditions: at 0.1 µM
[19] = target: Serine/threonine-protein kinase PAK 5 (Homo sapiens) (UniProt Q9P286); conditions: at 1 µM
[20] = target: Serine/threonine-protein kinase PAK 6 (Homo sapiens) (UniProt Q9NQU5); conditions: at 0.1 µM;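 also: mean PAK6 inhibition reported from the GSK PKIS screen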

Sequence of Serine/threonine-protein kinase PAK 5 (Homo sapiens) (Q9P286 whole entry, looked up): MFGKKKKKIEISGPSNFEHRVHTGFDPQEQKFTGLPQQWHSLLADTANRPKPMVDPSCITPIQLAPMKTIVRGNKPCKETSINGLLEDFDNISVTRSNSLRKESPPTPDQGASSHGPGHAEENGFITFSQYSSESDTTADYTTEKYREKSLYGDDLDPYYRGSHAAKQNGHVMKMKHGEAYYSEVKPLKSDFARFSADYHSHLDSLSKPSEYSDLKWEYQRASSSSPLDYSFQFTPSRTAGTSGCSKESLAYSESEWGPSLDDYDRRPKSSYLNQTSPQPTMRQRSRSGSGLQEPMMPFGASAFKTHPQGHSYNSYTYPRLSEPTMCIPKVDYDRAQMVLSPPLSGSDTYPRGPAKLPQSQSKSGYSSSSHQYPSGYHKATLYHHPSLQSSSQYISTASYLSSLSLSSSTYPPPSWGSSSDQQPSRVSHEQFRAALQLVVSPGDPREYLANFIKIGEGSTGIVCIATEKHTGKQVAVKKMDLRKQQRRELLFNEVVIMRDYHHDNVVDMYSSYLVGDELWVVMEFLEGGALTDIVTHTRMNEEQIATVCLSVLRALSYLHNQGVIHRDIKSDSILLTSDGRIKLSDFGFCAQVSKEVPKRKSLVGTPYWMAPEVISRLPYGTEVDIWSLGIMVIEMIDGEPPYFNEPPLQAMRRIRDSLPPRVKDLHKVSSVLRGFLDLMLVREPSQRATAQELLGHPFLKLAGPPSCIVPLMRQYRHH
Sequence of Misshapen-like kinase 1 (Homo sapiens) (Q8N4C8 whole entry, looked up): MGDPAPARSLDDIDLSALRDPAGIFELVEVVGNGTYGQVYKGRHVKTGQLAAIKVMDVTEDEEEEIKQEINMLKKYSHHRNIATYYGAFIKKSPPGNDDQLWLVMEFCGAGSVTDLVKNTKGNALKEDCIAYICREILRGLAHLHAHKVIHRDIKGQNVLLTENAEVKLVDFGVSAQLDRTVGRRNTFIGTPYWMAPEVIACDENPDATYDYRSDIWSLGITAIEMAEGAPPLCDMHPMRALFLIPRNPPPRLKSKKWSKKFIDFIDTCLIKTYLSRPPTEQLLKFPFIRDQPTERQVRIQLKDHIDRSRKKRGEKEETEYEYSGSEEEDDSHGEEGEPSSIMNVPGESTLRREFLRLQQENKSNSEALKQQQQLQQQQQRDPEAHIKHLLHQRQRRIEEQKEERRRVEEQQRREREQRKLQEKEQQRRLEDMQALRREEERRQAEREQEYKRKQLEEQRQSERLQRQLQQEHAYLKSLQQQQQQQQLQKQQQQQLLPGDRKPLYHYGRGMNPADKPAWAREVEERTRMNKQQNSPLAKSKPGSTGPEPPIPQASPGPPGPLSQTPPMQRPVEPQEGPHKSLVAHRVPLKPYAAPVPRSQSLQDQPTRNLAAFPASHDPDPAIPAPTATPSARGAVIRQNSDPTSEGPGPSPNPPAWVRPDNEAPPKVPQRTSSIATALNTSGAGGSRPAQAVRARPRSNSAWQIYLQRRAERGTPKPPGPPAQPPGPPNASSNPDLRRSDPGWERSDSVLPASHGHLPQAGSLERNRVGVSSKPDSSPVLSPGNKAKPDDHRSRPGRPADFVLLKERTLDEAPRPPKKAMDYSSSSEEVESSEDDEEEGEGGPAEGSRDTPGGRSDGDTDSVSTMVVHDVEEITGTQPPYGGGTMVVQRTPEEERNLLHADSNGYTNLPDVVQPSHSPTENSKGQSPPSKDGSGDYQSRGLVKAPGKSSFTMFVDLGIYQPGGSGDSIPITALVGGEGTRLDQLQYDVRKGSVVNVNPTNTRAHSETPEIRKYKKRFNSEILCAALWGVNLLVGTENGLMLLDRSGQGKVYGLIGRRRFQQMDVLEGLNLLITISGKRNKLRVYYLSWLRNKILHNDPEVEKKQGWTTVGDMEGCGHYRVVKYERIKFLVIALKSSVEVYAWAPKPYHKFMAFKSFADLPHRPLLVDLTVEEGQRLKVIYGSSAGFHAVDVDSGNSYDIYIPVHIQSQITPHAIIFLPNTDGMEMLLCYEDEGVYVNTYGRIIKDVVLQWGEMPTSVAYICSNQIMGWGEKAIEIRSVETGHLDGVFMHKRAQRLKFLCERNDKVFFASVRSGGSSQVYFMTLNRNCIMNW
Sequence of Dual specificity mitogen-activated protein kinase kinase 1 (Homo sapiens) (Q02750 whole entry): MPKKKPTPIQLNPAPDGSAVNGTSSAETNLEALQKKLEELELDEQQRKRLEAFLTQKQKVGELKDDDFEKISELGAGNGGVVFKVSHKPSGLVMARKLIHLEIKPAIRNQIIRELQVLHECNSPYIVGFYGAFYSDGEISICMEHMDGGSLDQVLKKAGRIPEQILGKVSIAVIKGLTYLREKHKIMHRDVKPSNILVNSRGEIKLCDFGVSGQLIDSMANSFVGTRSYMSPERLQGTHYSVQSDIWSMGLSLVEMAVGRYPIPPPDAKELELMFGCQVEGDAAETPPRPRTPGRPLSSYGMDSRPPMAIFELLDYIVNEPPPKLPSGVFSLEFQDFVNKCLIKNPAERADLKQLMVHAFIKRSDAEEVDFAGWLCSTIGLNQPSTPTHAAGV
Sequence of Serine/threonine-protein kinase PAK 3 (Homo sapiens) (O75914 whole entry, looked up): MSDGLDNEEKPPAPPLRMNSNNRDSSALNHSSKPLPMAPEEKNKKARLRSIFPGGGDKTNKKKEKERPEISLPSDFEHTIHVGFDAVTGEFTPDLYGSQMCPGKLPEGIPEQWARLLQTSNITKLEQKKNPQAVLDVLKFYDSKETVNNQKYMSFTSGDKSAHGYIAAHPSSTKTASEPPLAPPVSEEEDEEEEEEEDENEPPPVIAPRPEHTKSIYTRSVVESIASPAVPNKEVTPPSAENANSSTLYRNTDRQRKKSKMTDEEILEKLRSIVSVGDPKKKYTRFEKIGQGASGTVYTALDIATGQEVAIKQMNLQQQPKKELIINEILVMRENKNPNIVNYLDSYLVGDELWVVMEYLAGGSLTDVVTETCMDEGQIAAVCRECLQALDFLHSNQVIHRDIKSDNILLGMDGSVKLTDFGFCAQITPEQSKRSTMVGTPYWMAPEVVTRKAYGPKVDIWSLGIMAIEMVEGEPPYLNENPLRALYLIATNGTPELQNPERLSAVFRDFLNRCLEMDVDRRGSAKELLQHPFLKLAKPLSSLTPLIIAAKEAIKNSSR
Sequence of Mitogen-activated protein kinase kinase kinase kinase 4 (Homo sapiens) (O95819 2-1239 limits assumed): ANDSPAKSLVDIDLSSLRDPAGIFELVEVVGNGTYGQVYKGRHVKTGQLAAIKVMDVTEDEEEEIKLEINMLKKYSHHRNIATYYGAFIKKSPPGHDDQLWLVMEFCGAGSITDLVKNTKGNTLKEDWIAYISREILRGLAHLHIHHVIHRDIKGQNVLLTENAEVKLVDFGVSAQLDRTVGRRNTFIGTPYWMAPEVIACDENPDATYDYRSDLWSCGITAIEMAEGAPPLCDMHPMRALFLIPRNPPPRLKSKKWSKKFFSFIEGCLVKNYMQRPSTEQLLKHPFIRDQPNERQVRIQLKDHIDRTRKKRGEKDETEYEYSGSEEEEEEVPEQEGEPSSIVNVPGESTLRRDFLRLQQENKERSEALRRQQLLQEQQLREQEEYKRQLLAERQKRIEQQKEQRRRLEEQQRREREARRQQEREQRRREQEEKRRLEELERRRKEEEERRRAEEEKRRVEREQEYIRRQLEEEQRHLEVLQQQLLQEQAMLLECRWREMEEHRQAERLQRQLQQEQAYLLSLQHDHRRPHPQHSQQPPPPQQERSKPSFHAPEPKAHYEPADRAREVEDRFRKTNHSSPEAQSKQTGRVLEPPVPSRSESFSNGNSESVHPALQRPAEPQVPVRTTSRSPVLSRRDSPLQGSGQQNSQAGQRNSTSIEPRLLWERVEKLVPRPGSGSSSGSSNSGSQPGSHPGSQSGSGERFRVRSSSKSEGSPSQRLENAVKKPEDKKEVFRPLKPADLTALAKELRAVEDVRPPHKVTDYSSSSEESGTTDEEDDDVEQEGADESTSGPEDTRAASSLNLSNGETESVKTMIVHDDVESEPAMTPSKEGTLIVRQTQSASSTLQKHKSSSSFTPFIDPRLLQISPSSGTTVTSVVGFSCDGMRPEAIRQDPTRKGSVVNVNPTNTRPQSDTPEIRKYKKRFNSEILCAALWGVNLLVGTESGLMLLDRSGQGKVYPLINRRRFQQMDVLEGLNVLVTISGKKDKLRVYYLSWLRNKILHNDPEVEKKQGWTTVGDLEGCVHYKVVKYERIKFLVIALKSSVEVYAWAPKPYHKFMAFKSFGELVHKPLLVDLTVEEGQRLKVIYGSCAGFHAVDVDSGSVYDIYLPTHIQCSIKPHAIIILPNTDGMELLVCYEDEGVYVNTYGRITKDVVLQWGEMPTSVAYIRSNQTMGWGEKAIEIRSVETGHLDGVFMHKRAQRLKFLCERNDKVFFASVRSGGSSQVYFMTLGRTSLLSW
Sequence of Serine/threonine-protein kinase 26 (Homo sapiens) (Q9P289 2-416 limits assumed): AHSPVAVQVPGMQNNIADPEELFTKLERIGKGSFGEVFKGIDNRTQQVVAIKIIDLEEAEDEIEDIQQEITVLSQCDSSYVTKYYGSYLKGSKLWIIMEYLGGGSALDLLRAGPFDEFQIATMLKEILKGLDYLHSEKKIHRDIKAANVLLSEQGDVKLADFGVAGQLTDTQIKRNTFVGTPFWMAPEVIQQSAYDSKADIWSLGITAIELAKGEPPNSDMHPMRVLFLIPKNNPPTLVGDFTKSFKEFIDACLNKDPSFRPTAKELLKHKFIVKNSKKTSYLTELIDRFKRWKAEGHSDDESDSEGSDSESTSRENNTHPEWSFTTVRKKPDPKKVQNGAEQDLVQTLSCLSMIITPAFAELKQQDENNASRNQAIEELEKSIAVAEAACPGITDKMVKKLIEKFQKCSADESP

COc1cc2ncn(-c3cc(OCc4ccccc4C(F)(F)F)c(C(C)=O)s3)c2cc1OC
inhibition [1]: 8.16%
inhibition [2]: 3.88%
inhibition [3]: 3.7%
inhibition [4]: 5%
inhibition [5]: 8.55%
inhibition [6]: 3.51%
inhibition [7]: 3.86%
inhibition [8]: 3.42%
inhibition [9]: 7.42%
inhibition [10]: -0.47%
inhibition [11]: -1.77%
inhibition [12]: 5.43%
inhibition [13]: 4.68%
inhibition [14]: 0.85%
inhibition [15]: 1.29%
inhibition [16]: 4.94%
inhibition [17]: 2.41%
inhibition [18]: -1.43%
inhibition [19]: 0.17%
inhibition [20]: -1.14%

Fc1ccc(-c2ncn(C3CCNCC3)c2-c2ccnc(Oc3ccc(Oc4ccccc4)cc3)n2)cc1
inhibition [1]: 7.43%
inhibition [2]: 4.35%
inhibition [3]: 7.53%
inhibition [4]: 5.29%
inhibition [5]: 9.38%
inhibition [6]: 2.43%
inhibition [7]: 4.68%
inhibition [8]: 4.83%
inhibition [9]: 5.3%
inhibition [10]: -1.41%
inhibition [11]: 2.78%
inhibition [12]: 6.63%
inhibition [13]: 8.97%
inhibition [14]: 2.19%
inhibition [15]: 3.52%
inhibition [16]: 4.8%
inhibition [17]: 8.51%
inhibition [18]: 5.41%
inhibition [19]: 6.5%
inhibition [20]: -6.7%

CCc1nccc2c1nc(-c1nonc1N)n2CC
inhibition [1]: 6.31%
inhibition [2]: 1.12%
inhibition [3]: 1.54%
inhibition [4]: 3.5%
inhibition [5]: 3.84%
inhibition [6]: -1.14%
inhibition [7]: -0.39%
inhibition [10]: -1.4%
inhibition [11]: -1.83%
inhibition [12]: 3.29%
inhibition [13]: 3.71%
inhibition [14]: 0.74%
inhibition [15]: 1.13%
inhibition [16]: 0.51%
inhibition [17]: 1.09%
inhibition [20]: 3.51%

CS(=O)(=O)CCNCc1cc(-c2cc3c(Nc4ccc(OCc5cccc(F)c5)c(Cl)c4)ncnc3s2)cs1
inhibition [1]: 10.3%
inhibition [2]: 4.54%
inhibition [3]: 5.74%
inhibition [4]: 6.33%
inhibition [5]: 8.36%
inhibition [6]: 4.99%
inhibition [7]: 6.28%
inhibition [8]: 6.59%
inhibition [9]: 6.16%
inhibition [10]: -2.65%
inhibition [11]: -1.71%
inhibition [12]: 10.9%
inhibition [13]: 9.09%
inhibition [14]: 2.13%
inhibition [15]: 3.83%
inhibition [16]: 4.86%
inhibition [17]: 7.41%
inhibition [18]: 5.61%
inhibition [19]: 3.34%
inhibition [20]: -6.6%

Fc1ccc(-c2ncn(C3CCNCC3)c2-c2ccnc(Oc3ccc4c(c3)OCO4)n2)cc1
inhibition [1]: 7.72%
inhibition [2]: 4.99%
inhibition [3]: 8.82%
inhibition [4]: 5.95%
inhibition [5]: 12%
inhibition [6]: 4.76%
inhibition [7]: 8.51%
inhibition [8]: 6.72%
inhibition [9]: 10.8%
inhibition [10]: -1.94%
inhibition [11]: -0.15%
inhibition [12]: 6.43%
inhibition [13]: 8.06%
inhibition [14]: 2.45%
inhibition [15]: 2.56%
inhibition [16]: 6.04%
inhibition [17]: 6.56%
inhibition [18]: 1.45%
inhibition [19]: 2.03%
inhibition [20]: 1.43%

NCc1ccc(-n2c(-c3nonc3N)nc3cnccc32)cc1
inhibition [1]: 20.3%
inhibition [2]: 8.09%
inhibition [3]: 8.5%
inhibition [4]: 11.2%
inhibition [5]: 16.3%
inhibition [6]: 9.89%
inhibition [7]: 19.6%
inhibition [8]: 10.2%
inhibition [9]: 13.1%
inhibition [10]: 0.95%
inhibition [11]: -0.73%
inhibition [12]: 12%
inhibition [13]: 11.4%
inhibition [14]: 3.24%
inhibition [15]: 4.52%
inhibition [16]: 5.94%
inhibition [17]: 6.83%
inhibition [19]: -2.63%
inhibition [20]: -1.38%

Fc1ccc(-c2nc3n(c2-c2ccncc2)CCS3)cc1
inhibition [1]: 18.3%
inhibition [2]: 5.23%
inhibition [3]: 5.11%
inhibition [4]: 6.96%
inhibition [5]: 14%
inhibition [6]: 3.57%
inhibition [7]: 4.41%
inhibition [8]: 3.46%
inhibition [9]: 3.73%
inhibition [10]: -1.69%
inhibition [11]: -1.08%
inhibition [12]: 6.15%
inhibition [13]: 8.39%
inhibition [14]: 3.06%
inhibition [15]: 1.6%
inhibition [16]: 4.5%
inhibition [17]: 4.49%
inhibition [18]: -6.84%
inhibition [19]: -7.5%
inhibition [20]: 9.34%

O=C(Nc1n[nH]c2nc(-c3ccco3)ccc12)C1CC1
inhibition [1]: 32.1%
inhibition [2]: -0.04%
inhibition [3]: 0.75%
inhibition [4]: 3.07%
inhibition [5]: 18.1%
inhibition [6]: 1.17%
inhibition [7]: 1.95%
inhibition [8]: 0%
inhibition [9]: -0.23%
inhibition [10]: 0.08%
inhibition [11]: 1.1%
inhibition [12]: 0.35%
inhibition [13]: 1.74%
inhibition [14]: 0.42%
inhibition [15]: -0.03%
inhibition [16]: 0.51%
inhibition [17]: 0.64%
inhibition [18]: 5.55%
inhibition [19]: 3.74%
inhibition [20]: 6.27%

NS(=O)(=O)c1ccc(N/N=C2\C(=O)Nc3ccc(C(=O)NCCCn4ccnc4)cc32)cc1
inhibition [1]: 52.1%
inhibition [2]: 10.7%
inhibition [3]: 38%
inhibition [4]: 9.83%
inhibition [5]: 41.5%
inhibition [6]: 28.6%
inhibition [7]: 75.5%
inhibition [8]: 22.2%
inhibition [9]: 70%
inhibition [10]: -0.28%
inhibition [11]: 6.6%
inhibition [12]: 4.13%
inhibition [13]: 11.5%
inhibition [14]: 0.82%
inhibition [15]: 2.78%
inhibition [16]: 4.22%
inhibition [17]: 5.04%
inhibition [19]: -1.29%
inhibition [20]: -2.98%
